In the library only some 6.7% were active in any assay of this set; here they are far more common.
C diff growth: C. difficile growth inhibitors, primary screen, HTS; Clostridium difficile clinical isolate growth, OD600, 24 h; hits give low values; growth activity, negative = inhibition, % at 16 µg/mL (by protocol); hit rate 0.25% among 86,000; AID 1259249, 2017;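 active = mean growth activity at or below -80% and every replicate also at or below -80%; inconclusive = mean at or below -80% but some replicate above -80%; inactive = mean growth activity above -80%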
Pf Dd2 growth: P. falciparum Dd2 growth inhibitors, primary screen, SYBR Green fluorescence, single dose replicates | hit rate 2.3% among 94,000 | activity change, % at 10 µM | AID 1159554, 2015 | 72 h; hits give low values; in the data active = activity change below about -80%; inconclusive = no clear call, values can overlap the other calls
T cruzi growth: T. cruzi intracellular proliferation inhibitors, primary screen, cell-based, beta-gal Tulahuen parasites, NIH3T3 host, luminescence; inhibition, % at 8.34 µM; hit rate 5.9% among 77,000; T. cruzi beta-gal in NIH3T3, GalScreen luminescence, 90 h;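 active = mean inhibition above about 93%, with at least 55% of replicates each passing it, limit read from the data, passing the limit was not always enough; inconclusive = only one of those two conditions holds; inactive = neither condition holds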
Numbers stand for hits; . = inactive; ? = inconclusive; / = no result given; ! = not active in a repeat.

SMILES	C diff growth	Pf Dd2 growth	T cruzi growth
CN1C(=O)c2cc(NC(=O)Cc3cccs3)ccc2OC[C@@H]2O[C@H](CC(=O)N[C@H]3CCN(Cc4ccccc4)C3)CC[C@@H]21	.	/	.
O=C(C[C@@H]1CC[C@H]2[C@@H](COC[C@@H](O)CN2S(=O)(=O)c2cccc(Cl)c2)O1)Nc1ccccc1	.	.	.
C[C@H](CO)N1C[C@H](C)[C@H](CN(C)C(=O)C2CCC2)Oc2cc(-c3ccncc3)ccc2S1(=O)=O	/	.	.
COc1cccc(C#Cc2ccc([C@H]3[C@@H](CO)N(C(=O)C4CCCC4)[C@H]3C#N)cc2)c1	.	-93.5	/
C[C@@H]1CCCCO[C@@H](CN(C)C(=O)Nc2cccc3ccccc23)[C@H](C)CN([C@@H](C)CO)C(=O)c2cc(NC(=O)C3CCCCC3)ccc2O1	.	-83	.
O=C(Nc1ccc2c(c1)OCO2)N1[C@@H]2CNC[C@H]1C2c1ccc(/C=C/c2ccccc2)cc1 (stereo partly drawn)	.	.	/
CCCN(C)C[C@@H]1OCCCC[C@H](C)Oc2ccc(NC(=O)Nc3ccc(C(F)(F)F)cc3)cc2C(=O)N([C@@H](C)CO)C[C@@H]1C	-104.9	-87.6	.
C[C@@H]1CCCCO[C@@H](CN(C)S(=O)(=O)c2cccs2)[C@H](C)CN([C@H](C)CO)C(=O)c2cc(NS(=O)(=O)c3ccc(Cl)cc3)ccc2O1	.	.	.
CC(C)C#Cc1cnc2c(c1)C(=O)N([C@H](C)CO)C[C@@H](C)[C@H](CN(C)C(=O)Cc1ccncc1)O2	.	.	.
N#C[C@@H]1[C@H](c2ccc(C#Cc3ccc(F)cc3)cc2)[C@@H](CO)N1c1nc(-c2ccccc2)cs1	.	.	.
C[C@@H]1CCCCO[C@H](CN(C)Cc2ccc(C(F)(F)F)cc2)[C@H](C)CN([C@H](C)CO)C(=O)c2cc(NC(=O)Nc3ccc(C(F)(F)F)cc3)ccc2O1	.	.	.
CC(C)NC(=O)Nc1ccc2c(c1)C(=O)N([C@H](C)CO)C[C@H](C)[C@H](CN(C)C(=O)Nc1cccc3ccccc13)OCCCC[C@@H](C)O2	.	.	.
C[C@@H]1CN([C@H](C)CO)C(=O)c2c(c3ccccc3n2C)-c2ccccc2CO[C@@H]1CN(C)C(=O)Nc1cccc(C(F)(F)F)c1	.	-84	/
Cc1ccc(-c2cnc3c(c2)C(=O)N([C@H](C)CO)C[C@H](C)[C@H](CN(C)Cc2ccccc2C(=O)O)O3)cc1	.	.	.
COc1ccc(CN(C)C[C@H]2OCCCC[C@H](C)Oc3ccc(NC(=O)C4CCCCC4)cc3C(=O)N([C@H](C)CO)C[C@@H]2C)cc1	.	.	.
C[C@@H]1CN([C@H](C)CO)S(=O)(=O)c2ccc(-c3ccc(C#N)cc3)cc2O[C@@H]1CN(C)Cc1cccc(F)c1	.	.	/
COc1ccccc1C#Cc1ccc([C@H]2[C@H]3CN(S(C)(=O)=O)CCCCN3[C@H]2CO)cc1	.	.	.
CCCN(C)C[C@H]1Oc2ncc(C#Cc3ccc(OC)cc3)cc2C(=O)N([C@@H](C)CO)C[C@H]1C	.	-86.9	/
COc1ccc(S(=O)(=O)N(C)C[C@H]2OCCCC[C@@H](C)Oc3ccc(N(C)C)cc3C(=O)N([C@H](C)CO)C[C@@H]2C)cc1	.	-83.2!	.
CCS(=O)(=O)N1CCC2(CC1)CN(S(=O)(=O)c1ccccc1)[C@@H](CO)c1c2c2ccc(OC)cc2n1C	.	-84.2	/
C[C@H]1CCCCO[C@@H](CN(C)Cc2ccc(C(F)(F)F)cc2)[C@@H](C)CN([C@@H](C)CO)C(=O)c2cc(NC(=O)c3ccncc3)ccc2O1	.	.	.
C[C@H]1CN([C@@H](C)CO)C(=O)c2c(c3ccccc3n2C)-c2ccccc2CO[C@H]1CN(C)C(=O)Nc1cccc(Cl)c1Cl	.	-91	/
CC=Cc1ccc2n(c1=O)C[C@@H]1[C@@H](CO)[C@H](C(=O)NCC3CC3)[C@H]2N1Cc1cccnc1 (mixture of isomers)	.	.	.
C[C@@H]1CN([C@@H](C)CO)C(=O)Cc2cc(NC(=O)C3CCCCC3)ccc2O[C@@H]1CN(C)Cc1ccc(Cl)c(Cl)c1	.	.	.
COCC#Cc1ccc2c(c1)O[C@H](CN(C)S(=O)(=O)c1cccc(OC)c1)[C@H](C)CN([C@@H](C)CO)S2(=O)=O	/	.	.
SMILES	C diff growth	Pf Dd2 growth	T cruzi growth
C[C@H](CO)N1C[C@H](C)[C@H](CN(C)Cc2ccc(C(F)(F)F)cc2)OCc2ccccc2-c2ccccc2C1=O	.	-84	/
C[C@@H](O)C#Cc1ccc([C@@H]2[C@H]3CN(C(=O)Nc4ccccc4)CCCCN3[C@H]2CO)cc1	.	.	.
CCC(=O)N[C@H]1C=C[C@H](CC(=O)NCc2ccccc2F)O[C@H]1CO	/	.	.
CN(C[C@H]1[C@H](c2ccccc2)[C@@H](CO)N1C(=O)C1CCC1)C(=O)c1ccccn1	.	.	.
C[C@H]1CCCCO[C@@H](CN(C)C(=O)C2CCCCC2)[C@@H](C)CN([C@@H](C)CO)C(=O)c2cc(NC(=O)CCC(F)(F)F)ccc2O1	.	-82	.
CCCC(=O)N1CCC2(CC1)CN(C(=O)Nc1cccc(F)c1)[C@@H](CO)c1c2c2ccc(OC)cc2n1C	.	.	/
C[C@H](O)C#Cc1ccc([C@@H]2[C@@H](CO)N3CCCCN(C(=O)Nc4ccccc4)C[C@@H]23)cc1	.	.	.
CCCN1C[C@H](C)[C@@H](OC)CN(C)C(=O)c2ccc(NC(=O)CC)cc2OC[C@H]1C	/	/	.
C[C@@H]1CN([C@H](C)CO)C(=O)c2cc(NC(=O)CCC(F)(F)F)ccc2O[C@@H](C)CCCCO[C@H]1CN(C)C(=O)CCC(F)(F)F	.	.	/
C[C@H](CO)N1C[C@H](C)[C@H](CN(C)C(=O)NC2CCCCC2)Oc2ccc(NC(=O)CCN3CCOCC3)cc2CC1=O	.	.	.
C[C@@H]1CCCCO[C@@H](CN(C)S(=O)(=O)c2ccccc2)[C@H](C)CN([C@H](C)CO)C(=O)c2cc(NC(=O)Nc3ccc(C(F)(F)F)cc3)ccc2O1	.	.	.
C[C@H](CO)N1C[C@H](C)[C@H](CN(C)CC2CC2)Oc2ccc(NC(=O)Nc3ccccc3)cc2CC1=O	.	-89	.
C[C@H](CO)N1C[C@H](C)[C@H](CN(C)S(=O)(=O)c2cccs2)Oc2ccc(NC(=O)Cc3cn(C)c4ccccc34)cc2C1=O	/	-86	.
COc1ccc(NC(=O)N2CCCCN3[C@@H](CO)[C@H](c4ccc(-c5ccccc5F)cc4)[C@@H]3C2)cc1	.	.	.
CC(C)NC(=O)N(C)C[C@@H]1OCCCC[C@@H](C)Oc2ccc(NC(=O)CCC(F)(F)F)cc2C(=O)N([C@@H](C)CO)C[C@H]1C	.	.	.
COCC#Cc1ccc2c(c1)O[C@@H](CN(C)C(=O)C1CCC1)[C@H](C)CN([C@@H](C)CO)S2(=O)=O	.	.	.
COc1ccc(NC(=O)N2CCCCN3[C@@H](CO)[C@@H](c4ccc(C#Cc5ccccc5)cc4)[C@@H]3C2)cc1	-97	.	.
CCC(=O)N1C[C@@H]2[C@H](c3ccccc31)[C@H](CO)N2Cc1ccc(F)cc1	.	.	.
COc1ccc(S(=O)(=O)Nc2ccc3c(c2)CC(=O)N([C@@H](C)CO)C[C@H](C)[C@H](CN(C)S(=O)(=O)c2ccc(C)cc2)O3)cc1	.	-86.2	.
COc1ccc2c3c([nH]c2c1)[C@@H](CO)N(Cc1cccc(F)c1)CC31CCN(C(C)=O)CC1	.	-93.3	/

Screens: PubChem BioAssay, Broad Institute
